# Results published in ChEMBL document CHEMBL1157539, “Thousands of chemical starting points for antimalarial lead identification” (Nature, 2010).
# Key:
# Assay type in all cases: functional
# [1] = tested on: Plasmodium falciparum; test: GSK_TCMDC: Inhibition of Plasmodium falciparum 3D7 in whole red blood cells, using parasite LDH activity as an index of growth. Test compounds present at 2uM
# [2] = tested on: Plasmodium falciparum; test: GSK_TCMDC: Inhibition of Plasmodium falciparum Dd2 in whole red blood cells, using parasite LDH activity as an index of growth. Test compounds present at 2uM
# [3] = tested on: HepG2; test: GSK_TCMDC: Percent inhibition of human HepG2 cell line. Test compounds present at 10uM.
SMILES,Inhibition [1],Inhibition [2],Inhibition [3]
CCCCN1C(=N)NC(c2ccccc2)(c2ccccc2)C1=O,87%,34%,19%
Oc1ccccc1CNC1CCCCC1NCc1ccccc1O (centres undefined),96%,66%,53%
CN(C)CCOc1ccc(-c2cc(-c3ccc(Cl)c(O)c3)c(-c3ccnc(N)n3)o2)cc1,100%,95%,43%
O=C(NCc1ccc2c(c1)OCO2)c1nn(CCN2CCC(N3CCCC3)CC2)cc1-c1ccc(Cl)c(Cl)c1,94%,17%,21%
COc1ccc2nccc(N3C[C@H]4C[C@@H]3CN4CCNCc3ccc4c(n3)NC(=O)CS4)c2n1.Cl,99%,0%,21%
CC(=O)Nc1ccc(CN2CCN(C(c3ccc(F)cc3)c3ccc(F)cc3)CC2)cc1,93%,79%,4%
Cc1cccc(OC2CCN(c3ncc(C(=O)NCCCN4CCCC4=O)cc3Cl)CC2)c1,96%,95%,7%
COc1cc(F)c2ncc(C#N)c(CCN3CCC(NCc4ccc5c(c4)OCCO5)CC3)c2c1.Cl,97%,59%,5%
Cc1[nH]c(C)c(-c2ccc(OCc3ccc(OC(F)(F)F)cc3)nc2)c(=O)c1Cl,98%,96%,3%
Cc1cnc(C(=O)Nc2cccc(-c3ccc(-c4nc5cc(C(F)(F)F)ccc5[nH]4)s3)c2)cn1,86%,14%,35%
O=C(C=CC(=O)N1CCCCC1)NCc1ccccc1,100%,0%,6%
Cn1cncc1C(=O)Nc1cccc(-c2cccc(-c3nc4ccccc4[nH]3)c2)c1,100%,35%,9%
CCCCN1CCN(c2cc(NS(=O)(=O)c3cccc(C(=O)Nc4ccc(C(F)(F)F)cc4)c3)ccc2OC)CC1.O=C(O)C(F)(F)F,99%,7%,6%
CC(C)(C)c1ccc2[nH]c(-c3ccc(C(=O)NC4CCN(Cc5ccccc5)CC4)s3)nc2c1,91%,42%,24%
COc1cccc(-c2ccc3c(-c4cccc(NC(C)=O)c4)cnc(N)c3c2)c1.O=CO,99%,83%,71%
CN1CCC(C(=O)Nc2cccc(-c3cccc(-c4nc5cc(F)ccc5[nH]4)c3)c2)CC1,100%,27%,32%
CCC1(CC)CN(c2ccccc2)c2ccc(O)cc2S(=O)(=O)C1CC(C)C (centres undefined),96%,89%,0%
O=C(Nc1ccccc1F)NC1CCN(c2ccnc(Nc3ccc(F)cc3)n2)C1 (centres undefined),95%,74%,0%
CCc1cc2c(O)c([N+](=O)[O-])c(=O)oc2cc1OCCCCCOc1cc2oc(=O)c([N+](=O)[O-])c(O)c2cc1CC,99%,0%,11%
Clc1ccc(Sc2cncnc2N2CCOCC2)cc1,95%,0%,66%
O=C(Nc1cccc(-c2cccc(-c3nc4cc(F)ccc4[nH]3)c2)c1)Nc1ccc2c(c1)OCO2,100%,49%,30%

SMILES,Inhibition [1],Inhibition [2],Inhibition [3]
O=C(Nc1ccc(Cl)cc1)Nc1ccc2nonc2c1,94%,77%,0%
COCC(=O)N(Cc1ccccc1-c1cccc(CNCc2ccc3c(c2)OCO3)c1)C1CCN(Cc2ccccc2)CC1.O=C(O)C(F)(F)F,94%,72%,33%
Cc1nc(C)c(-c2ccc(C(F)(F)F)cc2)c(O)c1Br,98%,96%,0%
CC1CNC(c2cccc(NC(=O)Nc3cccc(C4=NC(C)CN4)c3)c2)=N1.Cl (centres undefined),94%,98%,7%
O=C(/C=C/c1ccc(Cl)c(Cl)c1)NCC(CCCN1CCC(c2c[nH]c3ccccc23)CC1)c1ccccc1 (centres undefined),100%,46%,98%
CN(C)CCNCc1cccc(-c2ccc3c(Nc4ccc(Oc5ccccc5)cc4)ccnc3c2)c1,100%,99%,31%
Cc1noc(C)c1C(=O)N1CCCC(c2[nH]c3c(C)cccc3c2-c2ccncc2)C1.Cl (centres undefined),100%,100%,16%
C=CCN1C(=O)c2[nH]nc(-c3cc(C)c(C)cc3O)c2C1c1cccc(Br)c1 (centres undefined),90%,82%,0%
C=CCOc1ccccc1CNCC(O)c1cc(Br)cs1 (centres undefined),93%,72%,25%
Cl.N=C(N)c1cc(Br)cc(NC(=O)Nc2cc(Br)cc(C(=N)N)c2)c1,93%,76%,0%
CCN(CCCN1CCCCC1)c1cc(C)nc(Nc2ccc(Cl)cc2C)n1.O=C(O)C(F)(F)F,95%,46%,44%
NC(=O)c1ccsc1NC(=O)CNC(c1ccc(F)cc1)c1cccs1 (centres undefined),92%,71%,31%
Nc1c2c(nc3ccccc13)C(=Cc1ccc(O)cc1)CCC2,99%,6%,9%
Oc1cccc(-c2nc(-c3ccccc3)c(-c3ccc(Oc4ccc(-c5[nH]c(-c6cccc(O)c6)nc5-c5ccccc5)cc4)cc3)[nH]2)c1,91%,96%,6%
O=C(Nc1ccc([N+](=O)[O-])cc1Cl)c1cc2ccccc2cc1O,94%,28%,6%
CC(=O)c1cccc2c(NC(=O)Nc3ccc4nccc(N5CCN(C)CC5)c4c3)cccc12.Cl,99%,94%,13%
Cn1nc(-c2ccccc2F)c2cc(C(=O)NC3CCN(Cc4ccccc4)CC3)sc21,97%,34%,5%
CCOc1c(Cl)cc(Cl)cc1CNCCCNc1nc2ccccc2[nH]1.Cl,94%,1%,18%
CC(CN(C)C)C(=O)Nc1ccc(-c2cccc(-c3nc4ccccc4[nH]3)c2)cc1 (centres undefined),99%,57%,68%
CC(C)(C)c1cc(C(=O)N2CCC(c3ccccn3)CC2)n(Cc2ccccc2)n1,96%,90%,3%
Cc1ccc(O)cc1Nc1ccnc2ccc(C(C)(C)C)cc12,100%,100%,6%

SMILES,Inhibition [1],Inhibition [2],Inhibition [3]
Cc1cccc(-n2c(=O)c3c4c(sc3n3c(SCCC(C)C)nnc23)CCCC4)c1,90%,8%,0%
Cl.O=C(Nc1ccc2nccc(N3CCN4CCC[C@H]4C3)c2c1)c1ccc(Cl)c(Cl)c1,100%,98%,18%
COc1ccc(Nc2nc(NCc3cccc(NS(C)(=O)=O)c3)cc(-c3ccc(OC)cc3)n2)cc1,84%,5%,0%
O=C(NC1CCN(c2ccnc3cc(Cl)ccc23)C1)c1ccccc1F.O=C(O)C(F)(F)F (centres undefined),100%,71%,8%
Cc1n[nH]c2ccc(-c3cc(OC[C@@H](N)Cc4ccccc4)cnc3-c3ccc(OCc4cccc(F)c4)cc3)cc12.O=C(O)C(F)(F)F,98%,59%,97%
Cc1n[nH]c2ccc(-c3ccc4nccc(N5CCC(N)CC5)c4c3)cc12.Cl,100%,100%,67%
O=C(Nc1cccc(-c2cccc(-c3nc4cc(C(F)(F)F)ccc4[nH]3)c2)c1)c1cccnc1Cl,95%,58%,56%
CC(C)COc1ccc(Cl)cc1Cc1nc(-c2nc3ccc(CN4CCCC4)cc3[nH]2)co1.Cl,100%,66%,50%
Cc1cc(NCCc2ccccc2)nc(NC(=N)Nc2cccc(Cl)c2)n1,100%,100%,24%
CCOC(=O)c1c(C)noc1Nc1ccc(OC)cc1,99%,0%,0%
CCn1c2ccccc2c2cc(Cc3cnc(N)nc3N)ccc21.Cl,94%,0%,28%
O=C(c1ccc(-c2cccc(-c3nc4cc(C(F)(F)F)ccc4[nH]3)c2)cc1)N1CCCCC1CN1CCC(O)C1 (centres undefined),100%,98%,29%
O=C1Nc2cccc3c2C1(CCCCCN1CCC(c2c[nH]c4ccncc24)CC1)CCC3 (centres undefined),95%,3%,8%
COc1ccccc1CNC(=O)C(=O)Nc1c(-c2ccccc2)[nH]c2ccccc12,99%,91%,0%
CC(C)(CNC(=O)[C@@H]1CCCCN1)c1nc(-c2ccc(Cl)c(O)c2)c(-c2ccncc2)[nH]1.Cl,97%,96%,0%
Cc1nc(C)c(CC(=O)Nc2ccc(-c3ccc(-c4nc5cc(C(F)(F)F)ccc5[nH]4)s3)cc2)s1,90%,29%,57%
COc1ccc(NC(=O)NC2CCN(CCCCCNC(=O)/C=C/c3ccc(Cl)c(Cl)c3)C2)c(OC)c1 (centres undefined),96%,9%,24%
Cc1cc(=NN=Cc2ccccc2F)c2cc(C(F)(F)F)ccc2[nH]1,100%,67%,5%
Cl.N=C(N)Nc1cccc(NC(=O)Nc2cccc(NC(=N)N)c2)c1,87%,71%,0%
Cc1ccc(CNC(=O)[C@H](CC(C)C)Nc2cc(C)nc(NCc3ccccc3C)n2)cc1.O=C(O)C(F)(F)F,87%,35%,3%
COc1cc(NC(=O)/C=C/c2cc(F)cc(F)c2F)cc(OCCN2CCC3(CC2)OCCO3)c1.O=C(O)C(=O)O,98%,26%,17%
